This passage reports outcome and Potency results from PubChem BioAssay (Tox21).

Where “and” joins values, the source holds several entries; their conditions need not be identical. Equal entries are not always repeated. Inconclusive results are not listed. Some compounds were tested as several samples or in several runs, with calls that do not always agree. Calls of active or inactive are those of the source. Unless noted, calls come from the whole dose curve; as a rule, active = well fitted curve in the direction sought with a large enough effect in the repeat runs; inconclusive = weak or mixed curves; inactive = no such curve, though single readings can be large; an effect the other way counts as inactive or inconclusive.

Assay [1] can be described thus: qHTS assay to identify small molecule antagonists of the estrogen receptor alpha (ER-alpha) signaling pathway using the BG1 cell line in the presence of 0.1 nM 17-beta-estradiol - cell viability counter screen (AID 1259241). Note: nearly all actives have a fitted effect of over 40% in size. An outline of the steps:
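CellTiter-Fluor read (30 min, 37C) on ER-alpha/ERE-luc VM7Luc4E2 cells; 22 hr compound treatment; agonist 0.1 nM E2 final; same-well multiplex.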
(In general: In qHTS, concentration-response curves come from the screen itself.)

Assay [2] is described as follows: qHTS assay to identify small molecule antagonists of the androgen receptor (AR) signaling pathway using the MDA cell line in the presence of 0.5 nM R1881 - cell viability counter screen (AID 1259242). Note: nearly all actives have a fitted effect of over 45% in size. A digest of the protocol: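 MDA-kb2 cells (human breast carcinoma, stably carrying MMTV-luciferase reporter) were exposed to compounds with 0.5 nM R1881 (final) for 16 hr at 37C, 0% CO2; viability then read as live-cell protease fluorescence (CellTiter-Fluor, 30 min) in the same wells.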

Assay [3] addresses Estrogen receptor (Homo sapiens) (UniProt P03372). Put plainly: qHTS assay to identify small molecule antagonists of the estrogen receptor alpha (ER-alpha) signaling pathway using the BG1 cell line in the presence of 0.1 nM 17-beta-estradiol (AID 1259244). Note: nearly all actives have a fitted effect of over 50% in size. A digest of the protocol: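 VM7Luc4E2 cells (endogenous full-length ER-alpha, stable 4xERE-luciferase) were grown 5 days in phenol red-free medium with charcoal-stripped FBS, then exposed 22 h at 37C to compounds plus 0.1 nM (final) 17beta-estradiol; ONE-Glo luminescence read-out.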

Assay [4] is described as follows: qHTS assay to identify small molecule phospholipidosis (PLD) inducers (AID 1259344; active = well fitted curve in the direction sought with a large enough effect; an effect the other way counts as inactive or inconclusive). An outline of the steps: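 HepG2 cells on collagen I, attached 4 h at 37 C, were co-treated with compound and LipidTOX Red dye for 24 h at 37 C, then fixed with paraformaldehyde plus Hoechst 33342 and imaged by high-content microscopy for phospholipid accumulation.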
Assay [5] can be described thus: qHTS assay to identify small molecule HDAC inhibitors - cell viability counter screen (AID 1259365). Note: series mostly up to about 92 µM; nearly all actives have a fitted effect of over 50% in size. A digest of the protocol:
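To flag cytotoxic hits, 1,500 wild-type HCT-116 cells per well, plated the day before, receive test compounds for 2hr at 37 C before CellTiter-Glo reagent and a luminescence read.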

Assay [6] in a line: qHTS assay to identify small molecule agonists of the sonic hedgehog signaling (Shh) pathway - cell viability counter screen (AID 1259366). Note: nearly all actives have a fitted effect of over 50% in size. Note: potency is the fitted concentration of half-maximal effect. A digest of the protocol:
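Fluorescence from CellTiter-Fluor reports live cells in this counter screen. NIH/3T3-derived Gli1-Luc reporter cells receive test compounds for 24hr at 37C; reagent goes in at 23hr.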

The nature of assay [7]: qHTS assay to identify small molecule antagonists of the sonic hedgehog signaling (Shh) pathway - cell viability counter screen (AID 1259367). Note: nearly all actives have a fitted effect of over 55% in size. Note: potency is the fitted concentration of half-maximal effect. A digest of the protocol:
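NIH/3T3-derived Gli1-Luc reporter cells (2,000 per well) rested 4 hr at 37 C, then received DMSO compounds plus conditioned medium. After 23 hr of treatment, CellTiter-Fluor was added for 1 hr at 37C and fluorescence read.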

A short description of assay [8]: qHTS assay to identify small molecule agonists of the sonic hedgehog signaling (Shh) pathway (AID 1259368; calls by dose curve; note: series mostly up to about 92 µM; nearly all actives have a fitted effect of over 15% in size). An outline of the steps: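 NIH/3T3-derived 3T3Gli1-Luc cells carrying a stably integrated Gli1 response element–firefly luciferase reporter were plated, left 4 hr at 37 C, then given compounds in DMSO for 24 hr. Luminescence was read 30 min after adding luciferase reagent.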

The nature of assay [9]: qHTS assay to identify small molecule antagonists of the sonic hedgehog signaling (Shh) pathway (AID 1259369; calls by dose curve; note: nearly all actives have a fitted effect of over 45% in size; note: potency is the fitted concentration of half-maximal effect). An outline of the steps:
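NIH/3T3-derived 3T3Gli1-Luc cells with stably integrated Gli1-Luc reporter were preincubated 4hr at 37 C, then given compounds in DMSO plus Shh conditioned medium and incubated 24hr. Firefly luciferase luminescence read after 30min reagent at room temperature.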

For assay [10], the target named is Estrogen receptor beta (Homo sapiens) (UniProt Q92731). The assay can be described thus: qHTS assay to identify small molecule agonists of the estrogen receptor beta (ER-beta) signaling pathway (AID 1259377; active = well fitted activation curve with a large enough effect in the signal ratio in the repeat runs, not every such curve was filed as active; the % refers to the signal ratio). An outline of the steps: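 Screening used GripTite ER-beta-UAS-bla cells held in 2% charcoal-stripped FBS medium. After overnight (16 hr) compound incubation at 37C, beta-lactamase activity was detected with a FRET substrate by fluorescence.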
Sequence of Estrogen receptor beta (Homo sapiens) (Q92731 whole entry, looked up): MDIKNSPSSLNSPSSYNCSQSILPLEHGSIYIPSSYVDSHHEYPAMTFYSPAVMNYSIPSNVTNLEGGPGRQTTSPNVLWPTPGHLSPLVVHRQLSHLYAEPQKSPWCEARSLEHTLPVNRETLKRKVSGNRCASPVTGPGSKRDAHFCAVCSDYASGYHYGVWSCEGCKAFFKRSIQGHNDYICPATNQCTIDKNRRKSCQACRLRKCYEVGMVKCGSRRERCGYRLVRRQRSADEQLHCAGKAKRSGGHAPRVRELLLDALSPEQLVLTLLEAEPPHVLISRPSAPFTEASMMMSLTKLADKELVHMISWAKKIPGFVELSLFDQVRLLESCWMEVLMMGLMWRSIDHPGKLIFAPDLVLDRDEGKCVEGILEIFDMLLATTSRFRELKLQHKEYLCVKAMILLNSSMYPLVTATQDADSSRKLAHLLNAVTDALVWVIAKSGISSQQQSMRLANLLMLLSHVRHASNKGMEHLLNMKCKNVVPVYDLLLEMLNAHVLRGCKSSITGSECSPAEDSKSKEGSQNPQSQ

Assay [11] shares this target. The assay can be described thus: qHTS assay to identify small molecule antagonists of the estrogen receptor beta (ER-beta) signaling pathway (AID 1259378; active = well fitted inhibition curve with a large enough effect in the signal ratio in the repeat runs, not every such curve was filed as active; the % refers to the signal ratio). A digest of the protocol:
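ER-beta-UAS-bla HEK293T (GripTite) cells in 2% charcoal-stripped FBS medium were preincubated 6 hr at 37C, dosed with compound, then stimulated with 1 nM E2 (final) for 16 hr; beta-lactamase reporter read by B/G FRET fluorescence after 2 hr substrate loading.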

Assay [12] is described as follows: qHTS assay to identify small molecule agonists of the androgen receptor (AR) signaling pathway in the presence of an antagonist - cell viability counter screen (AID 1259379). Note: series mostly up to about 92 µM; nearly all actives have a fitted effect of over 25% in size. An outline of the steps:
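MDA-kb2 human breast carcinoma cells (stable MMTV-luciferase, AR/GR responsive) were seeded 3,000 cells/well, pre-incubated 5 hr at 37C without CO2, then given 3.0uM nilutamide and compounds at 15 concentrations for 16 hr. Viability was read by CellTiter-Fluor fluorescence.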

Assay [13] in a line: qHTS assay to identify small molecule agonists of the estrogen receptor beta (ER-beta) signaling pathway - cell viability counter screen (AID 1259380). Note: nearly all actives have a fitted effect of over 30% in size. A digest of the protocol: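 ER-beta-UAS-bla HEK293T cells in medium with 2% charcoal-stripped FBS were preincubated 6 hr at 37C, dosed with compound in DMSO for 16 hr, then after the bla read, CellTiter-Glo was added for 30 min at room temperature; luminescence recorded.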

Assay [14] can be described thus: qHTS assay to identify small molecule antagonists of the estrogen receptor beta (ER-beta) signaling pathway - cell viability counter screen (AID 1259382). Note: series mostly up to about 92 µM; nearly all actives have a fitted effect of over 55% in size. A digest of the protocol:
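ER-beta-UAS-bla HEK293T cells (2,000/well, 2% charcoal-stripped FBS) were pre-incubated 6 hr at 37C, then given compound plus 1nM final 17-beta-estradiol for 16 hr. Viability was read in the same wells by CellTiter-Glo luminescence after 30 min at room temperature.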

Assay [15] has as its target Estrogen receptor (Homo sapiens) (UniProt P03372). Put plainly: qHTS assay to identify small molecule agonists of the estrogen receptor alpha (ER-alpha) signaling pathway in the presence of an antagonist (AID 1259383; calls by dose curve; note: top concentration of the series differs between compounds; nearly all actives have a fitted effect of over 15% in size). An outline of the steps:
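VM7Luc4E2 cells (endogenous full-length ER-alpha, 4×ERE-luciferase) were precultured 5 days in phenol red-free medium with 10% charcoal-stripped FBS, given 10.0nM ICI-182,780 (final), then treated with compounds at 15 concentrations for 22hr at 37C; luminescence read with ONE-Glo.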

Assay [16] in a line: qHTS assay to identify small molecule agonists or antagonists of the thyroid stimulating hormone receptor (TSHR) signaling pathway - wild type cell line counter screen (AID 1259384; calls by dose curve). An outline of the steps:
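Wild-type HEK293 cells were plated 18 h at 37 C/5% CO2, pin-dosed with compound plus Ro20-1724 medium, held 30 min at room temperature, then given cAMP-d2 and anti-cAMP-cryptate; fluorescence was read after 1 h. Fifteen concentrations, triplicate.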

The target of assay [17] is Thyrotropin receptor (Homo sapiens) (UniProt P16473). The assay can be described thus: qHTS assay to identify small molecule antagonists of the thyroid stimulating hormone receptor (TSHR) signaling pathway (AID 1259385; calls by dose curve; note: nearly all actives have a fitted effect of over 20% in size). A digest of the protocol: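 TSHR-HEK293 cells were plated and held 18 h at 37C/5% CO2, then given compound plus Ro20-1724 and stimulated with TSH at 1.5 ng/mL final. After 30 min at room temperature, cAMP was detected with cAMP-d2/anti-cAMP-cryptate (1 h) by fluorescence.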
Sequence of Thyrotropin receptor (Homo sapiens) (P16473 whole entry, looked up): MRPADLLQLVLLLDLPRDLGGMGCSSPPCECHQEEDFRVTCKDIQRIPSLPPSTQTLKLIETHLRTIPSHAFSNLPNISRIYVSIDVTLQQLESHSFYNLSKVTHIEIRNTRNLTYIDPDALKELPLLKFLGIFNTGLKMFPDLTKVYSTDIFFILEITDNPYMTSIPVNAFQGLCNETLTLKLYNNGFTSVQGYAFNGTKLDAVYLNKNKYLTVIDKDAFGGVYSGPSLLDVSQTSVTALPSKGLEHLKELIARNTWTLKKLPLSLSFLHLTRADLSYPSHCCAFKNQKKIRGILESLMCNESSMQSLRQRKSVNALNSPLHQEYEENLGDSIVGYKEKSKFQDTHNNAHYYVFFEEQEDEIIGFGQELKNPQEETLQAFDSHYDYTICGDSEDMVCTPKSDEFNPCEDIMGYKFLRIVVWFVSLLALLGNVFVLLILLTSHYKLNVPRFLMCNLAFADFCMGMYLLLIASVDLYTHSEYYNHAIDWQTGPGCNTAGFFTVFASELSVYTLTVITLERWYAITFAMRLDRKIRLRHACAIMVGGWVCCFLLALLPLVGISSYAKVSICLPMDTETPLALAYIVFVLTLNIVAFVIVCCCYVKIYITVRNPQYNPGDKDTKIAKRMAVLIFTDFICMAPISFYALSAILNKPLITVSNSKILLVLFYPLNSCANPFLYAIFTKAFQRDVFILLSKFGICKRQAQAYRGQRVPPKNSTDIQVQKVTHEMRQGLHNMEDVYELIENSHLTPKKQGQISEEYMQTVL

Assay [18] can be described thus: qHTS assay to identify small molecule agonists of the estrogen receptor alpha (ER-alpha) signaling pathway in the presence of an antagonist - cell viability counter screen (AID 1259386). Note: series mostly up to about 92 µM; nearly all actives have a fitted effect of over 30% in size. An outline of the steps:
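VM7Luc4E2 cells (endogenous full-length ER-alpha, 4×ERE-luciferase) were held 5 days in phenol red-free medium with 10% charcoal-stripped FBS, plated, then given 10.0nM ICI-182,780 and compounds at 15 concentrations for 22hr at 37C; viability read by CellTiter-Fluor fluorescence.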

A short description of assay [19]: qHTS assay to identify small molecule HDAC inhibitors (AID 1259364). Note: top concentration of the series differs between compounds; nearly all actives have a fitted effect of over 45% in size. A digest of the protocol: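 Wild-type HCT-116 cells were plated overnight, exposed to compounds for 2 h at 37 °C, then given HDAC-Glo class I/II luminogenic reagent for 30 min at room temperature before luminescence was read.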

Sequence of Estrogen receptor (Homo sapiens) (P03372 whole entry, looked up): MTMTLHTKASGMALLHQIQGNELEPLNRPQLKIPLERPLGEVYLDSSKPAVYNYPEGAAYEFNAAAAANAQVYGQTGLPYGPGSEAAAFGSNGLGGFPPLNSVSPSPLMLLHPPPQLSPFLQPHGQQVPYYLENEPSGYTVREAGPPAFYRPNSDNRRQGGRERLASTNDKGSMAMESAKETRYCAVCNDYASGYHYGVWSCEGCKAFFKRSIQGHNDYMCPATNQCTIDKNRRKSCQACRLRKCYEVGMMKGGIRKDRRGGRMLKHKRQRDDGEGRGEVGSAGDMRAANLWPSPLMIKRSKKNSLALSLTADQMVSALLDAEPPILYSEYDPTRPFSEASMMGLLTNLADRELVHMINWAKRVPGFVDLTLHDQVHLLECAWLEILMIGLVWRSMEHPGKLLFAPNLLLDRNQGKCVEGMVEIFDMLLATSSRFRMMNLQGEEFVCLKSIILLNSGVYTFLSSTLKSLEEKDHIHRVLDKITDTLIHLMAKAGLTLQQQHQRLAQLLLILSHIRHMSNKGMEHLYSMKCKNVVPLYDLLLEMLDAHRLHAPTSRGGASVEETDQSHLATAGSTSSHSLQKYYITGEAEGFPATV

Consider `COC(=O)c1c(Cl)c(Cl)c(C(=O)OC)c(Cl)c1Cl`, for which the result in [1], in assay [3], in assay [5], in assay [8], in assay [10] and in [11] was inactive. Also, the compound was classed as inactive in assay [16]. The Potency entry in assay [2], in assay [4], in assay [6], in assay [7], in assay [9] and in [12] was “inactive” each time. Besides, the Potency entry in [13], in assay [14], in assay [15], in [17] and in [18] was “inactive” throughout.
Consider `O=C(O)CCCl`, for which the outcome in [1], in [3], in assay [5], in assay [8], in assay [10] and in [11] was inactive. In addition, in assay [16], the outcome was inactive. Also, the Potency entry in [2], in assay [19], in assay [6], in assay [7], in assay [9] and in assay [12] was “inactive” each time. In addition, the Potency entry in [13], in assay [14], in assay [15], in assay [17] and in [18] was “inactive” in each case.
For the compound `COC(=O)C1=C(C)NC(C)=C(C(=O)OC)C1c1ccccc1[N+](=O)[O-]`, the result in [1], in assay [3], in assay [5], in [8], in [10] and in assay [11] was inactive. In addition, the compound was called inactive in [16]. Besides, the Potency result in [2], in [19], in [12], in [13], in assay [14] and in assay [15] was “inactive” each time. Further, the Potency result in assay [17] and in assay [18] was “inactive” throughout. The Potency in assay [6] was 27.3 µM (active); in assay [7], 30.7 µM (active) and inactive; in assay [9], 6.12 µM (active) and 6.68 µM (active).
As to `Cc1ccc(Cl)cc1Cl`, the outcome in [1], in assay [3], in assay [5], in assay [8], in assay [10] and in assay [11] was inactive. Further, the result in assay [16] was inactive. Moreover, the Potency result in assay [2], in assay [19], in assay [6], in [7], in [9] and in [12] was “inactive” in each case. For the same compound, the Potency result in assay [13], in assay [14], in assay [15], in assay [17] and in [18] was “inactive” throughout.
In the case of `CCS(=O)(=O)c1ccc(OC)c(C(=O)OC)c1`, the result in assay [1], in [3], in assay [5], in assay [8], in assay [10] and in [11] was inactive. The Potency entry in [2], in assay [19], in [6], in [7], in assay [9] and in assay [12] was “inactive” throughout. Besides, the Potency entry in assay [13], in assay [14] and in assay [18] was “inactive” in each case.
For `C=CCS(=O)(=O)O`, the result in [1], in assay [3], in assay [5] and in assay [8] was inactive. Further, the Potency result in assay [2], in assay [19], in [6], in assay [7], in assay [9] and in assay [12] was “inactive” in each case. Also, the Potency entry in assay [13], in assay [14], in assay [17] and in [18] was “inactive” in each case.
Take `Cc1nc2c([nH]1)c(=O)n(C)c(=O)n2Cc1ccco1`: the result in assay [1], in assay [3], in assay [5], in assay [8], in assay [10] and in assay [11] was inactive. In addition, the Potency entry in [2], in [4], in [6], in [7], in assay [12] and in assay [13] was “inactive” throughout. The Potency result in assay [14], in assay [15] and in [18] was “inactive” throughout.
Turning to `CN1CCCC1`, the outcome in [1], in assay [3], in [5], in assay [8] and in assay [16] was inactive. Besides, the Potency entry in assay [2], in assay [19], in assay [6], in assay [7], in assay [9] and in [12] was “inactive” throughout. The Potency result in assay [13], in assay [14], in [15], in assay [17] and in assay [18] was “inactive” throughout.
